# Inconclusive results are not listed. Where a call stands in place of a potency, no number is given. Activity calls are given as the source filed them. Unless noted, the call rests on the fitted dose curve; in most records, active means well fitted curve in the direction sought with a large enough effect in the repeat runs; inconclusive means weak or mixed curves; inactive means no such curve, though single readings can be large; an effect the other way counts as inactive or inconclusive.
# Key:
# [1] = qHTS assay to identify small molecule agonists of the peroxisome proliferator-activated receptor delta (PPARd) signaling pathway - cell viability counter screen (AID 743211); further: nearly all actives have a fitted effect of over 55% in size; further: potency means the concentration at half of the fitted maximal effect
# In short: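 HEK293H PPARd-bla, 3000 cells/well; 5 h preincubation 37C/5% CO2; cpd in DMSO, 17 h 37C; B/G FRET substrate 2 h RT; CellTiter-Glo 30 min RT, luminescence.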
# [2] = qHTS assay to identify small molecule antagonists of the peroxisome proliferator-activated receptor delta (PPARd) signaling pathway - cell viability counter screen (AID 743213); further: nearly all actives have a fitted effect of over 50% in size; further: potency means the concentration at half of the fitted maximal effect
# In short: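 In this counter screen, HEK293H cells carrying a UAS-beta-lactamase reporter are co-treated with test compounds and 300 nM L165041 (final) for 17 h at 37 C; cell viability is quantified by CellTiter-Glo luminescence.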
# [3] = qHTS assay to identify small molecule agonists of the farnesoid-X-receptor (FXR) signaling pathway - cell viability counter screen (AID 743218); further: nearly all actives have a fitted effect of over 45% in size; further: potency means the concentration at half of the fitted maximal effect
# In short: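 Parallel cytotoxicity test: compound-treated (16 h, 37 C) HEK 293T FXR-bla reporter cells were lysed with CellTiter-Glo and luminescence recorded.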
# [4] = qHTS assay to identify small molecule antagonists of the farnesoid-X-receptor (FXR) signaling pathway - cell viability counter screen (AID 743221; active means well fitted cell-killing curve with a large enough effect in the repeat runs, not every such curve was filed as active; further: nearly all actives have a fitted effect of over 50% in size)
# In short: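 Luminescence from CellTiter-Glo measures cytotoxicity in GeneBLAzer FXR-UAS-bla HEK 293T cells. Cells were exposed to compounds with 50 uM chenodeoxycholic acid (final) for 16 h at 37 C, in wells also used for the reporter readout.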
# [5] = target: Vitamin D3 receptor (Homo sapiens) (UniProt P11473); test: qHTS assay to identify small molecule agonists of the vitamin D receptor (VDR) signaling pathway (AID 743222; calls by dose curve)
# Vitamin D3 receptor (Homo sapiens), sequence (P11473 whole entry, looked up): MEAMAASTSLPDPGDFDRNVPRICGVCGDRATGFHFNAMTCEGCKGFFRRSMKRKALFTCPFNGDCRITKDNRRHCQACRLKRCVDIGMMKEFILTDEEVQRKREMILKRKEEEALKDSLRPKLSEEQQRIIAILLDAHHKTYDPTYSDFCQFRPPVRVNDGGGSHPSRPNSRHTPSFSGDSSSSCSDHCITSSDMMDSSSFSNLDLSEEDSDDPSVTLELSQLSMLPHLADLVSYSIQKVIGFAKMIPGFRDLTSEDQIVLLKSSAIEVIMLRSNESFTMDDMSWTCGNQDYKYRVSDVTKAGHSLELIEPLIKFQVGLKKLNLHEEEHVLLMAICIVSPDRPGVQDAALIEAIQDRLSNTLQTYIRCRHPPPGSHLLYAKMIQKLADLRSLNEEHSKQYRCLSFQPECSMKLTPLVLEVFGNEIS
# In short: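 In VDR-bla cells, compound-induced beta-lactamase expression is quantified by FRET substrate fluorescence. Treatment lasts 16 h at 37C; substrate develops 2 h at room temperature.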
# [6] = target: Vitamin D3 receptor (Homo sapiens) (UniProt P11473); test: qHTS assay to identify small molecule antagonists of the vitamin D receptor (VDR) signaling pathway (AID 743223; active means well fitted inhibition curve with a large enough effect in the signal ratio in the repeat runs, not every such curve was filed as active; the % refers to the signal ratio)
# In short: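 Antagonist mode uses 1alpha,25-dihydroxyvitamin D3 at 3 nM final as stimulus. VDR-bla cells receive compounds in DMSO, incubate 16 h at 37C, then a beta-lactamase FRET substrate for 2 h at room temperature before fluorescence measurement.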
# [7] = qHTS assay to identify small molecule agonists of the vitamin D receptor (VDR) signaling pathway - cell viability counter screen (AID 743224); further: series mostly up to about 63 µM; nearly all actives have a fitted effect of over 50% in size
# In short: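 Plated VDR-bla cells (4 h, 37C) received compound, incubated 16 h, then LiveBLAzer substrate 2 h RT; CellTiter-Glo added afterwards, luminescence read at 30 min.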
# [8] = qHTS assay to identify small molecule antagonists of the vitamin D receptor (VDR) signaling pathway - cell viability counter screen (AID 743225); further: nearly all actives have a fitted effect of over 50% in size
# In short: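 Read-out: CellTiter-Glo luminescence measured 30 min after reagent addition at room temperature. Cells were VDR-bla HEK 293T exposed 16 h at 37C, 5% CO2, to compound with 3 nM final calcitriol agonist.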
# [9] = qHTS assay to identify small molecule agonists of the NFkB signaling pathway (AID 1159509; active means well fitted curve in the direction sought with a large enough effect in the signal ratio in the repeat runs, not every such curve was filed as active; the % refers to the signal ratio; further: series mostly up to about 61 µM)
# In short: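 NFkB-bla ME-180 cells with a beta-lactamase reporter under an NF-kB response element were plated overnight, treated with compounds in DMSO for 5 hr at 37 C, then loaded with FRET substrate for 1.5 hr at room temperature.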
# [10] = qHTS assay to identify small molecule agonists of the endoplasmic reticulum stress response signaling pathway (AID 1159516; active means well fitted activation curve with a large enough effect in the signal ratio in the repeat runs, not every such curve was filed as active; the % refers to the signal ratio)
# In short: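 An ESRE-bla HeLa cell assay: compounds were pin-transferred from DMSO onto overnight-plated cells and left 5 hr at 37 C. Substrate was then loaded for 2 hr at room temperature before reading fluorescence at 460 nm and 530 nm.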
# [11] = qHTS assay to identify small molecule agonists of the endoplasmic reticulum stress response signaling pathway - cell viability counter screen (AID 1159517; calls by dose curve)
# In short: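 Luminescence readout: CellTiter-Glo, 30 min RT, same wells as the ESRE-bla reporter read. HeLa ESRE-bla, 1,500 cells/well, o/n 37 C; cpd 5 hr 37 C/5% CO2.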
# [12] = qHTS assay to identify small molecule antagonists of the retinoid-related orphan receptor gamma (ROR-gamma) signaling pathway - cell viability counter screen (AID 1159520); further: nearly all actives have a fitted effect of over 50% in size; further: potency means the concentration at half of the fitted maximal effect
# In short: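 Tet-on ROR gamma CHO cells (1,000/well) were plated 4 hr, given compounds in DMSO for 2 hr at 37 C, then induced with 1 uM final doxycycline for 16 hr. Viability was read as ATP by CellTiter-Glo luminescence after 30 min.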
# [13] = target: Nuclear receptor ROR-gamma (Homo sapiens) (UniProt P51449); test: qHTS assay to identify small molecule antagonists of the retinoid-related orphan receptor gamma (ROR-gamma) signaling pathway (AID 1159521; further: nearly all actives have a fitted effect of over 50% in size; further: potency means the concentration at half of the fitted maximal effect)
# In short: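 CHO Tet-on RORγ, RORE-luc reporter. Cpd 2 h pre-incubation, then dox hyclate 1 uM final, 16 h, 37 C/5% CO2. ONE-Glo luminescence; decrease = antagonist.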
# [14] = qHTS assay to identify small molecule agonists of the AP-1 signaling pathway - cell viability counter screen (AID 1159525; calls by dose curve; further: nearly all actives have a fitted effect of over 55% in size)
# In short: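 ME-180 AP-1-bla, 2500 cells/well, Opti-MEM + 0.5% dialyzed FBS; overnight 37 °C; cpd 15-pt titration, 5 h 37 °C; CellTiter-Glo 30 min RT; luminescence read; normalised to TOAB and DMSO controls.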
# [15] = qHTS assay to identify small molecule agonists of the AP-1 signaling pathway (AID 1159526; calls by dose curve)
# [16] = target: Peroxisome proliferator-activated receptor delta (Homo sapiens) (UniProt Q03181); test: qHTS assay to identify small molecule agonists of the peroxisome proliferator-activated receptor delta (PPARd) signaling pathway (AID 743212; calls by dose curve; further: potency means the concentration at half of the fitted maximal effect)
# Peroxisome proliferator-activated receptor delta (Homo sapiens), sequence (Q03181 whole entry, looked up): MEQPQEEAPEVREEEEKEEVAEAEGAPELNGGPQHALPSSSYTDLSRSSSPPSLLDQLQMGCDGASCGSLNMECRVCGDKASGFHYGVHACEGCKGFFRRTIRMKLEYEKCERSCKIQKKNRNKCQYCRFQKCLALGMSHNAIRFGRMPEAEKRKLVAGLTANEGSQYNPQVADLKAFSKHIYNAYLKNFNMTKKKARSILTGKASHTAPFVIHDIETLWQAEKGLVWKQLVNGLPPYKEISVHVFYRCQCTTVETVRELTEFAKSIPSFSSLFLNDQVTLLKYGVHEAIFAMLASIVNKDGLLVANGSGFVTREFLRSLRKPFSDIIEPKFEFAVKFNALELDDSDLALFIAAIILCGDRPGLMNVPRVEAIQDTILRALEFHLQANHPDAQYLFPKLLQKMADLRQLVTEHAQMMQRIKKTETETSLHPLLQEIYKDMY
# In short: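 GeneBLAzer PPARd UAS-bla HEK293H cells (beta-lactamase reporter under UAS control), plated and rested 5 h at 37 C, then exposed to compounds in DMSO at 37 C; LiveBLAzer B/G FRET substrate added, 2 h room temperature, fluorescence read.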
# [17] = target: Peroxisome proliferator-activated receptor delta (Homo sapiens) (UniProt Q03181); test: qHTS assay to identify small molecule antagonists of the peroxisome proliferator-activated receptor delta (PPARd) signaling pathway (AID 743215; active means well fitted inhibition curve with a large enough effect in the signal ratio in the repeat runs, not every such curve was filed as active; the % refers to the signal ratio;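 further: cells stimulated with agonist L165041 at 300 nM final during compound exposure; series mostly up to about 62 µM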)
# In short: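 HEK293H UAS-bla, PPARd; agonist L165041 300 nM final with cpd in DMSO; 37 C 17 h; FRET substrate, RT 2 h; fluorescence intensity.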
# [18] = target: Bile acid receptor (Homo sapiens) (UniProt Q96RI1); test: qHTS assay to identify small molecule agonists of the farnesoid-X-receptor (FXR) signaling pathway (AID 743220; active means well fitted activation curve with a large enough effect in the signal ratio in the repeat runs, not every such curve was filed as active; the % refers to the signal ratio)
# Bile acid receptor (Homo sapiens), sequence (Q96RI1 whole entry, looked up): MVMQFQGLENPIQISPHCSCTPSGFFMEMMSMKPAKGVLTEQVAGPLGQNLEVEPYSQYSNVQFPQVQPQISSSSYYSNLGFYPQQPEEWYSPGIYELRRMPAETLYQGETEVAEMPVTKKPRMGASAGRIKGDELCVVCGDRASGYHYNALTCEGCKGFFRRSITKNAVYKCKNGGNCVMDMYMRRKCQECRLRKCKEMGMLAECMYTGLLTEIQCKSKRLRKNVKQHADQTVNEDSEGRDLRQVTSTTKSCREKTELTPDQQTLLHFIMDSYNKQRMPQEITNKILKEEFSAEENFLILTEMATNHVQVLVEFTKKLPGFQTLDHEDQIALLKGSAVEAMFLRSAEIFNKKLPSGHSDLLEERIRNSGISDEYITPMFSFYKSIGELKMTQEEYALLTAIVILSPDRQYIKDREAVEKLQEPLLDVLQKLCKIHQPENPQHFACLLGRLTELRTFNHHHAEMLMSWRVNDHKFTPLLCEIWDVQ
# In short: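 Beta-lactamase reporter under UAS control in GeneBLAzer FXR HEK 293T cells (5000/well) measured with LiveBLAzer FRET substrate after 2 h at room temperature. Compound exposure lasted 16 h at 37C.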
SMILES,Potency [1],Potency [2],Potency [3],Potency [4],Potency [5],Potency [6],Potency [7],Potency [8],Potency [9],Potency [10],Potency [11],Potency [12],Potency [13],Potency [14],Potency [15],Potency [16],Potency [17],Potency [18]
OC1(c2ccccc2)CCNCC1,inactive,inactive,inactive,inactive,inactive,inactive,inactive,inactive,inactive,inactive,inactive,inactive,inactive,inactive,inactive,–,–,–
CC(C)(O)c1ccc(CNC(=O)c2cccnc2Oc2ccc3nonc3c2)cc1,inactive,inactive,inactive,inactive,–,inactive,inactive,inactive,inactive,inactive,inactive,inactive,inactive,–,inactive,inactive,inactive,–
C=CCc1ccccc1OCC(O)CNC(C)C (configuration not stated),inactive,inactive,inactive,inactive,inactive,inactive,inactive,inactive,inactive,inactive,inactive,inactive,inactive,–,inactive,inactive,–,–
CC(C)C[C@H](NC(=O)[C@H](CCc1ccccc1)NC(=O)CN1CCOCC1)C(=O)N[C@@H](Cc1ccccc1)C(=O)N[C@@H](CC(C)C)C(=O)[C@@]1(C)CO1,0.237 µM (active),–,–,–,–,–,–,–,inactive,inactive,inactive,0.75 µM (active),1.19 µM (active),–,inactive,–,–,–
O=c1c(O)c(-c2ccc(O)cc2)oc2cc(O)cc(O)c12,inactive,inactive,–,inactive,–,–,inactive,inactive,inactive,inactive,inactive,inactive,inactive,inactive,inactive,–,–,inactive
CN(C)CCC=C1c2ccccc2C=Cc2ccccc21,–,23.7 µM (active),11.9 µM (active),–,inactive,inactive,inactive,–,inactive,inactive,inactive,inactive,inactive,inactive,–,–,inactive,–
Cc1[nH]cnc1CN1CCc2c(c3ccccc3n2C)C1=O,inactive,inactive,inactive,inactive,inactive,inactive,inactive,inactive,inactive,inactive,inactive,inactive,inactive,inactive,inactive,–,–,–
CCCCCC[C@@H](O)C/C=C\CCCCCCCC(=O)OCC(O)CO (some centres not stated),inactive,inactive,inactive,inactive,inactive,–,inactive,inactive,inactive,inactive,inactive,inactive,inactive,inactive,–,49 µM (active),–,–
CCOC(C)=O,inactive,–,inactive,inactive,inactive,inactive,inactive,inactive,inactive,inactive,inactive,inactive,inactive,inactive,inactive,inactive,–,–
NC1[C@H]2CN(c3nc4c(cc3F)c(=O)c(C(=O)O)cn4-c3ccc(F)cc3F)C[C@@H]12 (some centres not stated),inactive,inactive,inactive,inactive,–,–,–,–,inactive,inactive,inactive,inactive,inactive,–,inactive,29.8 µM (active),–,–

# Reference: PubChem BioAssay (Tox21)
